According to PubChem BioAssay (EPA / NIEHS):
Activity calls are given as the source filed them. Rule for the calls: active = hit-call score of the fitted dose curve at least 0.9, where 1 is the maximum; inactive = score below 0.9.

test: APR_HepG2_MitoMembPot_24hr: Apredica 24-hour HepG2 Assay for Mitochondrial Membrane Potential (AID 2282911); settings: imaging, actives raise or lower the signal
Description: APR_HepG2_24hr is a cell-based, multiplexed-readout assay that uses HepG2, a human liver cell line, with measurements taken at 24 hours after chemical dosing in a 384-well plate.APR_HepG2_MitoMembPot_24hr is one of 10 assay component(s) measured or calculated from the APR_HepG2_24hr assay. It is designed to make measurements of dye binding, a form of membrane potential reporter, as detected with fluorescence intensity signals by HCS Fluorescent Imaging technology.Data from the assay component APR_HepG2_MitoMembPot_24hr was analyzed into 1 assay endpoint. This assay endpoint, APR_HepG2_MitoMembPot_24hr, was analyzed with bidirectional fitting relative to DMSO as the negative control and baseline of activity. Using a type of membrane potential reporter, gain or loss-of-signal activity can be used to understand changes in the signaling. Furthermore, this assay endpoint can be referred to as a primary readout, because this assay has produced multiple assay endpoints where this one serves a signaling function. To generalize the intended target to other relatable targets, this assay endpoint is annotated to the cell morphology intended target family, where the subfamily is organelle conformation.
Cells were treated with dimethyl sulfoxide (DMSO) as a solvent control at a final concentration of 0.5% v/v or with compounds in DMSO with a resulting final DMSO concentration of 0.5% v/v. Compound treatment was done at concentrations of 0.39, 0.78, 1.56, 3.12, 6.24, 12.5, 25, 50, 100, and 200 uM in duplicate on each plate. Cells were treated with compounds for 1, 24, or 72 hr. Carbonyl […] m-chloro-phenylhydrazone (CCCP) and taxol were used as positive controls for mitochondrial function and cytoskeletal stability, respectively; DMSO served as the negative control for this experiment. Cells were fixed by the direct addition of 50 uL formaldehyde in Hank's Balanced Salt Solution (HBSS) to a final concentration of 3.7%. After incubation in the fixation medium for 30 min at room temperature (293-298 K), cells were rinsed twice with HBSS and treated with cell permeabilization buffer (16 uL of 0.5% Triton X-100) for 10 min at room temperature (293-298 K) before labeling. For mitochondrial membrane potential and mitochondrial measurements, pre-fixed cells were incubated with 50 uL of MitoTracker Red CMXRos (Invitrogen) at a concentration of 250 nM for 30 min before fixation. In the remaining cases, post-fixed cells were labeled by incubation with a multiplexed mixture of primary antibodies in HBSS for 60 min at room temperature (293-298 K) to detect immunoreactivity of c-Jun (1:500), phospho-histone H3 (1:100), phospho-histone H2A.x (1:200), p53 (1:400), alpha-tubulin (1:200) and Hoechst 33342 (2 ug/mL). Cells were labeled for multiplexed imaging on two separate plates: a) Hoechst 33342, MitoTracker Red, phospho-histone H3, and alpha-tubulin, and b) Hoechst 33342, phospho-histone H2A.x, and c-Jun. A final rinse with HBSS (50 uL) was performed before analysis. The primary and secondary antibodies for the proteins were phospho-histone H3 (rabbit anti-phospho-histone H3 and FITC-donkey anti-rabbit IgG), phospho-histone H2A.x (mouse anti-phospho-histone H2A.x and FITC-donkey anti-mouse IgG), c-Jun (rabbit anti-phospho-c-Jun and Cy3-donkey anti-rabbit IgG), p53 (sheep anti-p53 and Cy5-donkey anti-sheep IgG), alpha-tubulin (mouse anti-alpha-tubulin and Cy5-donkey anti-mouse IgG). These antibodies are available as the CellCiphr HepG2 assay kit (Millipore).Digital images of each well were captured using a Cellomics ArrayScan VTI (Thermo Scientific Cellomics) (0.8 NA objective, 0.63x optical coupler, and XF-93 filter set) at 20x magnification. The images were acquired using the autofocus feature of the ArrayScan instrument, which entails the following steps. First, the camera focuses on channel 1 (Hoechst 33342), where nuclei are identified. Second, a Z offset of 1 um is used for capturing mitochondria (MitoTracker Red). […]

Row | Structure (SMILES) | outcome | AC50
1 | COc1cc(C(=O)NC2CCN(C)CC2)ccc1Nc1ncc2c(n1)N(C1CCCC1)CC(F)(F)C(=O)N2C | inactive | 
2 | CC1(C)NC(=O)N(c2ccc([N+](=O)[O-])c(C(F)(F)F)c2)C1=O | inactive | 
3 | CCCCCCCCOc1ccc(C(=O)c2ccccc2)c(O)c1 | inactive | 
4 | O=C1c2ccccc2C(=O)N1CCc1noc(-c2ccc(CN3CCCCCC3)s2)n1 | inactive | 
5 | CC(C)(c1cc(Br)c(O)c(Br)c1)c1cc(Br)c(O)c(Br)c1 |  | 66.1 µM (active)
6 | COc1cccc([C@H](O)C2CCN(CCc3ccc(F)cc3)CC2)c1OC | inactive | 
7 | O=C=NCCCCCCN=C=O | inactive | 
8 | Cc1ccc(C(C)C)cc1 | inactive | 
9 | CCCCCCCCN(C)CCCCCCCC | inactive | 
10 | Cc1ncc(CO)c(CO)c1O | inactive | 
11 | CN(C)C(=O)C1(N2CCCCC2)CCN(CC[C@@]2(c3ccc(Cl)c(Cl)c3)CN(C(=O)c3ccccc3)CCO2)CC1 | inactive | 
12 | CCCCCCCCCCCO |  | 110 µM (active)
13 | COc1ccc2cc(S(=O)(=O)N[C@H](CC(=O)N[C@H](Cc3ccc(CN4[C@H](C)CCC[C@@H]4C)cc3)C(=O)N(C)C(C)C)c3ccc4c(c3)OCO4)ccc2c1 | inactive | 
14 | CO[C@H]1/C=C/O[C@@]2(C)Oc3c(C)c(O)c4c(O)c(c(/C=N/N5CCN(C)CC5)c(O)c4c3C2=O)NC(=O)/C(C)=C\C=C\[C@H](C)[C@H](O)[C@@H](C)[C@@H](O)[C@@H](C)[C@H](OC(C)=O)[C@@H]1C | inactive | 
15 | Cc1c2ccccc2c(C)c2c1ccc1ccccc12 |  | 95.7 µM (active)
16 | CCN(Cc1cccc(S(=O)(=O)O)c1)c1ccc(C(=C2C=CC(=[N+](CC)Cc3cccc(S(=O)(=O)O)c3)C=C2)c2ccccc2S(=O)(=O)[O-])cc1 | inactive | 
17 | OCCO | inactive | 
18 | CC[C@H](NC(=O)c1cc(F)ccc1NS(=O)(=O)c1cccc2cccnc12)c1ccccc1 |  | 105 µM (active)
19 | O=C(O)Cn1c(=O)n(Cc2ccc(Br)cc2F)c(=O)c2ccc(Cl)cc21 | inactive | 
20 | CC(O)CC(C)(C)O (stereo not given) | inactive | 

Row | Structure (SMILES) | outcome | AC50
21 | O=C1CCC(C2CCCCC2)CC1 |  | 19.8 µM (active)
22 | CCCCCc1ccc(N)cc1 | inactive | 
23 | O=c1ccc2ccccc2o1 | inactive | 
24 | O=C(Nc1ccc(Cl)cc1)Nc1ccc(Cl)c(Cl)c1 |  | 13.8 µM (active)
25 | Oc1ccc2ccccc2c1 | inactive | 
26 | c1ccc(C[n+]2cccc3ccccc32)cc1 |  | 32.8 µM (active)
27 | NCc1cccc(C2CCN(C(=O)c3ccc(C#Cc4ccccc4F)o3)CC2)c1 |  | 18.4 µM (active)
28 | CCO[Si](CCCNC(N)=O)(OCC)OCC | inactive | 
29 | CC(=O)N1CCN(c2ccc(OC[C@H]3CO[C@](Cn4ccnc4)(c4ccc(Cl)cc4Cl)O3)cc2)CC1 |  | 118 µM (active)
30 | Cc1cc(F)ccc1-c1cc(N2CC[C@@H](O)[C@H]2CO)ncc1N(C)C(=O)C(C)(C)c1cc(C(F)(F)F)cc(C(F)(F)F)c1 | inactive | 
31 | CC(C)(O)c1ccc(CNC(=O)c2cccnc2Oc2ccc3nonc3c2)cc1 | inactive | 
32 | CC(C)(C)c1cc(/C=C2\SC(N)=NC2=O)cc(C(C)(C)C)c1O | inactive | 
33 | CN1C(=O)N(c2ccccc2Br)Cc2cnc(Nc3ccc4c(c3)OCC(CO)O4)nc21 (stereo not given) |  | 105 µM (active)
34 | CCOC(=O)O[C@H](C)OC(=O)c1ccc2c(c1)cc(C(=O)NC1CCN(C(C)C)CC1)n2Cc1cc(-c2ccc(Cl)s2)on1 |  | 44.4 µM (active)
35 | CN1C(=O)CC[C@H]1c1cccnc1 | inactive | 
36 | O=C1O[C@H]([C@@H](O)CO)C(O)=C1O | inactive | 
37 | O=C(OCCCCCCOC(=O)c1ccccc1)c1ccccc1 | inactive | 
38 | CCCCCCCCCC(=O)O | inactive | 
39 | c1ccc2n[nH]nc2c1 | inactive | 
40 | O=c1c(-c2ccc(O)cc2)coc2cc(O)cc(O)c12 |  | 78.9 µM (active)
